Measured values: the supplement of paper PMC10681739

The sequences below were run against T1, ETS1 (UniProt P14921) (assay: ETS1 binding intensity (PBM fluorescence), ETS1 alone (arbitrary fluorescence units); higher = stronger binding). Conditions: ETS1 concentration 1 nM; RUNX1 concentration 0 nM.
T1 sequence: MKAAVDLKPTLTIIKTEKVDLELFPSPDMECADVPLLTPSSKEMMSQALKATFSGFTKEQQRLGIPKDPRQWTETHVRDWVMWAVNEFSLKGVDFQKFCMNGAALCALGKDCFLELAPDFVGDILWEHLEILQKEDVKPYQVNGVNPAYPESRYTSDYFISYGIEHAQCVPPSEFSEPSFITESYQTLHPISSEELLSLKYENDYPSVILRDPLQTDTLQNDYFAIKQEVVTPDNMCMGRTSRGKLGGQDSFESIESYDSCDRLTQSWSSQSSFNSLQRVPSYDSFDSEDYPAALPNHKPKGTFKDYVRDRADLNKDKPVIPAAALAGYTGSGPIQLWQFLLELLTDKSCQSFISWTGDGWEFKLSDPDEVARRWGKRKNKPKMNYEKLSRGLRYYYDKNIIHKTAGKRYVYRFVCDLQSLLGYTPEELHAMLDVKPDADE
Procedure: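 Cooperative genomic-context PBM: 36-bp genomic probes with neighbouring ETS1 and RUNX1 sites, double-stranded on Agilent 4x180k arrays. Full-length recombinant human ETS1 (1 nM) was incubated alone or with RUNX1 (25 nM) and detected with anti-ETS1 antibody plus Alexa488 secondary. Value is the median fluorescence intensity over 4 replicate spots; the ETS1+RUNX1 data were normalised to the ETS1-only data using probes without RUNX1 sites. The 36-bp variable region sits on the array probe with constant linker/primer flanks that are not printed.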
For TGTTTACTTCCTGGAGGCACTTTGGTTTTTCTTTCT, the ETS1 binding intensity was 490.
With CCCGGAAACTCAACTGCCCACTGCTGCGGCCGCCAT the ETS1 binding intensity was 599.
Work on GTGCCTCACCGCTTCCGGCGCTGCGGGATGACGTCA yielded an ETS1 binding intensity of 2390.
Sequence CCAGGGCCGGAAGTGCTGGTGGTGGTTTCCATCATG has an ETS1 binding intensity of 8960.
ATCCCACTATAGGAAGCTTCTCTGTGGTTTTGAGCC was tested, and the ETS1 binding intensity was 369.
Work on TATCTCCTATCTCCAGGAAGTGGTTAGCCCTAGGAG yielded an ETS1 binding intensity of 3210.
Work on AGGGTTGGGGAGGATGTTGTGGTTATTATTGACATA yielded an ETS1 binding intensity of 845.
Sequence TCAAGAAAACAGGAAACTCTCAAAACCAAGTTCTGA has an ETS1 binding intensity of 1430.
With GATCTTCCTGCAACCCCCCGAGACAACCACCGAACA the ETS1 binding intensity was 854.
AGCTTGACGAAGGCTTCCTGTGGTTTGGGTTGATGT showed an ETS1 binding intensity of 486.
ATTAAAGACTTCCGTGCAAGACCACAGCTGCCTGAC gave an ETS1 binding intensity of 555.
GCGAAAGGAACTTCCTTTGCATGCGGTCAGAGTGCT was tested, and the ETS1 binding intensity was 477.
In the case of CTCTTCTTCAGGGTTTCCTGTGGGTACACTGAGAAC, the ETS1 binding intensity is reported as 604.
In the case of AGGACCGGAAGTGCCCGAGGGCGGCCGCAGAACGGT, the ETS1 binding intensity is reported as 8870.
In the case of CAGGCTCGCCACAGGGGAAGTGGTTAGGGCGGGTCC, the ETS1 binding intensity is reported as 684.
For CCCGCGACACAAGGCGGATGTGGTACCCTCACTTGT, the ETS1 binding intensity was 3250.
For CGTGTGGGAGGCCGGAAGTTGCGGCTTCATTACTCG, the ETS1 binding intensity was 20400.
In the case of GCGCACGCGCGTTGTTTCCGCGGTAGTCAGGGCAGT, the ETS1 binding intensity is reported as 477.
In the case of CTGTCCGCTACATCCGGGACCTGCGGGACCGCCGAT, the ETS1 binding intensity is reported as 1770.
Sequence TCTTTTTATTTCCTGTGCAGTCTCGCCCACAGCACT has an ETS1 binding intensity of 1070.
For GCCATCCGCAGGACTCCGCGTTCTCGCGGTAAGTGG, the ETS1 binding intensity was 384.
TCTTGCCCGGGTCGGAAATGGTGGTCACGAGCGCTT was tested, and the ETS1 binding intensity was 1110.
Work on GGCAAACAGGAAACACTCCCAGGGCTGTGGGCTCCT yielded an ETS1 binding intensity of 1550.
GACACCTGAGAGGATGTGTGGCTTTGTGCTATGAGA was tested, and the ETS1 binding intensity was 769.
For TCAGGGGTGGGAGGAAGTGGTTAGGATCAGCCTGGG, the ETS1 binding intensity was 1910.
CCCGGAGGACGTCCGGCCTCTGTGAGCCGCAACCTT gave an ETS1 binding intensity of 440.
With CCGGTCCGCTCGCCGGAAATGCGGGCTCTCCTGCCG the ETS1 binding intensity was 8400.
With TGACTAAGACCGGAAGAAACCACAAAAACACAAAAA the ETS1 binding intensity was 2580.
Work on CATAGACCGGATGCCTCGTCAACCACAGAAACCAAT yielded an ETS1 binding intensity of 2620.
CCCACCCTCGCCGGAAGCCGAGCGGTTTCTACATCA showed an ETS1 binding intensity of 2120.
Sequence AACAGGAAGTGGTCTTAGAGATCATGCGGTTCAGAG has an ETS1 binding intensity of 2220.
In the case of GGAGCGCGCCGGAAACGCGCGGCTGCGGCCCGGGAG, the ETS1 binding intensity is reported as 4280.
Sequence ATAGACTCAGGAAGTGATTGTGGTAAGATTCTATAT has an ETS1 binding intensity of 1460.
For CTTTCGGGGGCGGAAGTTGCGGTGCATTGTAGGTTC, the ETS1 binding intensity was 7760.
TCCACATCCTGCTCCTCGGGTTTGCGGCGAGGACTC was tested, and the ETS1 binding intensity was 593.
Sequence GCGCCATTTCCGCTGCGCAAGGCACCACAGGCCCTG has an ETS1 binding intensity of 1140.
In the case of GCGCGGCCAGAGAAAGGATGTGGTATAGCAGAAAGT, the ETS1 binding intensity is reported as 1260.
TGGCTTTGCAGAAGGAAGCTGTGGTTTCTGGTCTTC was tested, and the ETS1 binding intensity was 620.
Sequence CCGAGCCGGCCTCTTCCGCCGCAAGTCCCTCCCCAA has an ETS1 binding intensity of 548.
For CTTCATCAACCCATCCTGTCTTGTGGTTAAGTCAAG, the ETS1 binding intensity was 392.
